The supplement of paper PMC10338343
± gives the standard deviation. The full ranking holds about 5,500 sequences; the median of “pre-steady-state target cleavage rate” is about 0.1, and the highest 2% start at about 0.64. The full list was thinned out, with the highest values kept by preference.

These sequences were tested on MIWI (PIWIL1) piRISC loaded with piRNA #2 (30 nt) (assay: pre-steady-state target cleavage rate (min^-1); MIWI and MILI are mouse PIWI proteins and EfPiwi is from a freshwater sponge; tags in brackets are library labels; higher = faster piRNA-guided slicing of the target). Settings: guide: piRNA #2 5'p-UUAGGUAACCCAGUAGAUCCAGAGGAAUUC; auxiliary factor: 500 nM mouse GTSF1.
Outline: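 The pre-steady-state cleavage rate was derived from a burst-and-steady-state fit of Cleave-'n-Seq data. For these assays, 1 nM active affinity-purified piRISC loaded with a single synthetic guide was mixed with […] a transcribed, DNA-blocked target RNA library in HEPES–potassium acetate buffer at 33 °C, with or without 500 nM GTSF1 partner protein, for 0–8 or 0–960 min. Sequencing counts of uncleaved targets were normalised to depth and to weakly complementary targets, and k3 was capped at 0.0001 min^-1 after three trials were pooled.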

| Sequence | pre-steady-state target cleavage rate |
| --- | --- |
| CAAUUCCUCUCGUUCUACUGGGUUACCUAA | 0.82 ± 0.071 |
| GAAUUCCUCUCGAUCUACUGGGUUACCUAA | 0.642 ± 0.068 |
| CUAUUCCUCUGGUUCUACUGGGUAACCUAA | 0.156 ± 0.033 |
| CUUAAGGUCUGGAUCUACUGGGUUAGCCUAA | 0.185 ± 0.025 |
| CUAUUCCUCUGGAUCUUCUGGGUUACCUAA | 0.412 ± 0.054 |
| CAAUUCCUCUGCUUCUACUGGGUUACCUAA | 0.653 ± 0.056 |
| GAAUUCCACUGGAUCUACUGGGUUACGUAA | 0.803 ± 0.043 |
| CUAUUCCUCUGGAUCUACUGGGUUAGCCUAA | 0.51 ± 0.063 |
| CUUUUCCUCUCGAUGUACUGGGUUACCUAA | 0.592 ± 0.043 |
| GAAUUCCUCUGAUCUACUGGGUUACCUAA | 0.454 ± 0.062 |
| CUUAUCCUCUGGAUCUUCUGGGUUACCUUA | 0.289 ± 0.053 |
| CAAUUCCUCUUGAUCUACUGGGUUACCUAA | 0.866 ± 0.044 |
| CUUAAGCUGUGGAUCUACUGGGUUUCCUAA | 0.0403 ± 0.019 |
| GAAUUCCUCUGGAUCUACUCGGUUACGUAA | 0.155 ± 0.021 |
| CAAUUCCUCUGGAUCUACUGAGUUACCUAA | 0.869 ± 0.075 |
| CUUUUCCUCUGGAUCUACUGGGUUACCAUA | 0.437 ± 0.048 |
| GAAUUCCUCUGGAUCUACUGAGUUACCUAA | 0.67 ± 0.046 |
| CUAUUCCUCUCGGAUCUACUGGGUUACCUAA | 0.575 ± 0.089 |
| CAAUUCCUCUGGAUCUACAGGGUUUCCUAA | 0.178 ± 0.026 |
| GAAUACCUCUGGAUGUACUGGGUUACCUAA | 0.251 ± 0.044 |
| CUUAAGGAGUGGUUCUACUGGGUUACCUUA | 0.0165 ± 0.004 |

| Sequence | pre-steady-state target cleavage rate |
| --- | --- |
| CUUAAGGAGUGGAUCUACACCGUUACCUAA | 0.0034 ± 0.0022 |
| CAAUUCCUCUGGAUCUACUGAGGUUACCUAA | 0.00648 ± 0.0048 |
| GAUUUCCUCUGGUUCUACUGGGUUACCUAA | 0.524 ± 0.046 |
| CUUAACCUCUGGAUCUACUGGGUUACCGUAA | 0.155 ± 0.019 |
| CUUAUCCUCUGGAUCUACUGCGUUACCUAA | 0.498 ± 0.055 |
| GAAUUCCACAGGAUCUACUGGGUUACCUAA | 0.408 ± 0.05 |
| GAAUUGCUCAGGAUCUACUGGGUUACCUAA | 0.168 ± 0.037 |
| GAAUUCCUCUGGAUCUACUGGGUUUGGUAA | 0.244 ± 0.061 |
| CAAUUCCUCUGGAUCCUACUGGGUUACCUAA | 0.29 ± 0.055 |
| CUUAAGGAGUGGAUCAACUGGGUUACGUAA | 0.053 ± 0.014 |
| CUUAACCUCUGGUUCUACUGCGUUACCUAA | 0.754 ± 0.077 |
| CUUAAGGUCUGGAUCUUCUGGGUAACCUAA | 0.0193 ± 0.011 |
| CUUAUCCAUCUGGAUCUACUGGGUUACCUAA | 0.508 ± 0.051 |
| CUUUUCCUCUGGAUCUACUGAGUUACCUAA | 0.727 ± 0.048 |
| GAAUUCCACUGGAUCUACUGCGUUACCUAA | 0.744 ± 0.063 |
| CUUAUCCUCUGGAUCUACUGGGAUACCUAA | 0.302 ± 0.039 |
| CUAUUCCUCAGGUUCUACUGGGUUACCUAA | 0.584 ± 0.05 |
| CUAUUCCUCACCAUCUACUGGGUUACCUAA | 0.384 ± 0.049 |
| CAAUUCCUCAGGAUCUUCUGGGUUACCUAA | 0.485 ± 0.058 |
| CAAUUCCACUGGAUCUACUGGGUUACGUAA | 0.419 ± 0.081 |
| CAAUUCCUCUGGAUCUACUGGGUUACCUGAA | 0.438 ± 0.14 |
